The structures appear in SMILES notation. Hit rate of the full screen: of about 320,000 compounds, about 2,100 (0.66%) were called active. Another 53% or so got no clear call; they are omitted. Calls come from the whole dose curve; as a rule, active = well fitted inhibition curve with a large enough effect in the signal ratio, with a control signal flat (not every such curve was filed as active); inconclusive = small, poorly fitted or top-dose-only effect, or effect the other way, or a change in a side signal; inactive = flat fitted curve, though single readings scatter; the % refers to the signal ratio. This excerpt belongs to a sample that is enriched for actives.

Drawing on PubChem BioAssay AID2685 (National Center for Advancing Translational Sciences (NCATS), 2010), this text covers Potency and cell number change for 45 compounds.
Potency is the fitted concentration of half-maximal effect.

The assay is described as follows: qHTS Assay for Lipid Storage Modulators in Drosophila S3 Cells.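 For cell number change: cells counted by Cell Tracker Red CMTPX staining in the red channel.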 Conditions: BODIPY lipid droplet fluorescence, 18-24 h, cells fed with added oleic acid; cell number change: measured here: cell count max response; series mostly up to 46.1 µM. The procedure, abridged: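 Laser-scanning cytometry quantifies lipid droplet accumulation (500–530 nm total intensity; droplet/cell object ratio) in oleic acid-fed (400 uM added) Drosophila S3 cells treated with a concentration series. 20 uM Triacsin C defined 100% inhibition.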
(In qHTS, concentration-response curves come from the screen itself.)
`Cc1cc(NC(=O)COC(=O)CCC(=O)c2ccc(F)cc2)no1`: the Potency result is “inactive” and the cell number change is 5.31%.

As to `O=C1NC2c3ccccc3CC2O1` (centres undefined), the Potency entry was “inactive” and the cell number change came to 17.5%.

On to `CCOc1ccc(NC(=S)N2C3CCCC2CC(NC(=O)C2CC2)C3)cc1` (centres undefined), for which the Potency result is “inactive” and the cell number change was determined as 11.2%.

For `Clc1ccc2c(N/N=C/c3cccnc3)ccnc2c1`, the Potency result is “inactive”.

For `O=C(COc1ccc(S(=O)(=O)N2CCOCC2)cc1)Nc1ccccc1Cl`, the Potency is 1.84 µM (active) and the cell number change was 7.69%.

In the case of `COc1cccc(NS(=O)(=O)c2ccc3c(c2)N(C(C)=O)CCS3)c1`, the Potency entry is “inactive”.

For the compound `COc1cc(CNC2CCCCCCC2)c(Br)cc1OCCO`, the Potency entry is “inactive” and the cell number change was determined as -14%.

With `COC(=O)c1ccc(N2CCN(c3ccccc3)CC2)c(N)c1`, the Potency result is “inactive” and the cell number change is 6.3%.

For the compound `CCc1ccccc1NC(=O)CN(c1ccc(OC)cc1OC)S(=O)(=O)c1ccccc1`, the Potency is 2.91 µM (active) and the cell number change was -14.4%.

With `CC(CC(=O)N1CCN(c2ccccc2)CC1)S(=O)(=O)c1ccc2c(c1)NC(=O)CS2` (centres undefined), the Potency result is “inactive” and the cell number change was -1.91%.

Turning to `CCc1nn(CCCC(=O)NCc2ccco2)c(=O)c2cc3occc3n12`, the Potency entry is “inactive” and the cell number change is -6.49%.

For the compound `CC(=O)Nc1ccccc1NC(=O)C/C(C)=N/NC(=O)C1CCCCC1`, the Potency result was “inactive” and the cell number change was -3.17%.

For `Cc1ccc(NS(=O)(=O)c2cc(C(=O)O)ccc2Cl)cc1`, the Potency was 2.31 µM (active) and the cell number change was -3.53%.

Take `Nc1nc2ccc(Oc3ccccc3)cc2s1`: the Potency result is “inactive” and the cell number change is -7.07%.

As to `O=[N+]([O-])c1cccc(S(=O)(=O)N/N=C\c2ccc3c(c2)OCO3)c1`, the Potency result was “inactive” and the cell number change is -21.8%.

`Cc1nc(SCC(=O)NC(=O)NC2CCCCC2)nc(C)c1C`: the Potency result is “inactive” and the cell number change amounted to -13.4%.

For the compound `COc1ccc2c(C)cc(N3CCOCC3)nc2c1`, the Potency was 4.61 µM (active) and the cell number change was -8.65%.

Regarding `CCCN1CCc2c(sc(NC(=O)c3ccc(S(=O)(=O)N4CCN(C(=O)OCC)CC4)cc3)c2C(N)=O)C1`, the Potency entry is “inactive” and the cell number change was -7.97%.

For the compound `CCOc1ccccc1NC(=O)CSc1nnc(CCC(=O)Nc2ccccc2F)n1C`, the Potency entry is “inactive” and the cell number change came to -0.293%.

For `CCOc1ccc(CNC2CCCCCCC2)cc1OC`, the Potency entry is “inactive” and the cell number change came to -6.56%.

Turning to `COc1cc(F)c(C2=CC(=O)C[C@H](c3ccc4c(c3)OCO4)C2)cc1F`, the Potency entry is “inactive” and the cell number change is -8.29%.

As for `O=S(=O)(NC1CCN(Cc2ccccc2)CC1)c1ccc(Cl)cc1`, the Potency result is “inactive” and the cell number change is -5.28%.

Consider `O=C(COC(=O)CNC(=O)c1ccco1)Nc1ccc(Cl)cn1`, for which the Potency entry is “inactive”.

For `COc1ccc(CNC(=O)CCn2c(=O)c3cccn3c3ccc(F)cc32)cc1`, the Potency was 5.8 µM (active) and the cell number change was -3.83%.

Take `O=C1NC(=O)C(CC(=O)N(Cc2ccco2)C2(C(=O)NC3CCCC3)CCCCC2)N1` (centres undefined): the Potency result is “inactive”.

For `COc1ccc(CSc2nnc(CNS(C)(=O)=O)o2)cc1`, the Potency entry was “inactive” and the cell number change is 8.09%.

In the case of `O=c1[nH]c2ccccc2nc1Cc1ccc(Cl)cc1`, the Potency result is “inactive” and the cell number change was 6.67%.

Consider `O=C(O)c1ccc(NC(=O)C2CC=CCC2C(=O)O)cc1` (centres undefined), for which the Potency is 0.184 µM (active) and the cell number change worked out at 3.62%.

Take `Cc1c(NC(=O)C(C)N2CC(C)OC(C)C2)c(=O)n(-c2ccccc2)n1C` (centres undefined): the Potency was 7.31 µM (active) and the cell number change is 11.9%.

As for `O=C(c1ccccc1)c1ccc(COC(=O)c2cnccn2)cc1`, the Potency entry was “inactive”.

For `Cc1cc(C(c2nnnn2Cc2ccccc2)N2CCOCC2)c(C)n1-c1ccc2c(c1)OCO2` (centres undefined), the Potency entry was “inactive” and the cell number change amounted to -6.63%.

Take `COc1ccc(/C=C/C(=O)OCC(=O)c2c[nH]c3ccccc23)cc1`: the Potency result is “inactive” and the cell number change was 4.45%.

On to `CC(NC(=O)C1CCCN1S(=O)(=O)c1ccccc1)c1ccccc1` (centres undefined), for which the Potency result was “inactive” and the cell number change came to 4.49%.

As to `CC(C)C(NC(=O)c1ccco1)C(=O)NCc1ccc(C(=O)O)cc1` (centres undefined), the Potency is 6.51 µM (active) and the cell number change worked out at -31.6%.

`COc1ccc(CCNS(=O)(=O)c2c(C)[nH]c(C)c2C(=O)N2CCCCC2)cc1OC`: the Potency entry is “inactive” and the cell number change worked out at -25.1%.

Regarding `Cc1ccc(Cn2nnc3c(=O)[nH]c(C4CCN(S(=O)(=O)c5ccc(F)cc5)CC4)nc32)cc1`, the Potency entry was “inactive” and the cell number change is 8.95%.

With `Cn1c(=O)c(C(=O)NCc2ccccc2)c(O)c2ccccc21`, the Potency result is “inactive”.

Take `COc1cc(S(=O)(=O)NCc2ccncc2)c(OC)cc1Br`: the Potency is 23.1 µM (active) and the cell number change came out at 3.68%.

Regarding `CCC(=O)c1ccc(NC(C)=O)cc1O`, the Potency entry was “inactive” and the cell number change was -16.5%.

With `Cc1ccccc1NC(=O)c1cccc(C(=O)Nc2ccccc2C)n1`, the Potency is 8.2 µM (active) and the cell number change is -25.7%.

As to `COc1ccc(C(c2nnnn2C(C)(C)C)N2CCN(C(=O)c3ccco3)CC2)cc1` (centres undefined), the Potency entry was “inactive” and the cell number change was 15.4%.

Consider `Cc1ccc2[nH]c(O)c(N=NC(N)=S)c2c1`, for which the Potency result is “inactive” and the cell number change was 9.04%.

With `Cc1coc(=N)n1CC(=O)c1ccc(Cl)cc1`, the Potency result is “inactive” and the cell number change is 10.4%.

For the compound `COc1ccc(OC)c(S(=O)(=O)N2CCC(C(=O)N3CCN(Cc4ccccc4)CC3)CC2)c1`, the Potency was 8.2 µM (active) and the cell number change is -36.9%.

For the compound `O=C(NCCc1ccccc1)C(=O)NN=C1CCCC1`, the Potency is 29.1 µM (active) and the cell number change is 6%.
